Assay results published in paper PMC12136788.
Numbering of substitutions follows the chain as printed. The full ranking holds about 5,800 sequences; the median of “enrichment r” is about 0.54, and the highest 2% start at about 16. For the sample, the highest values were picked, then their nearest neighbours and some sequences at random.

B1: chr1:111117940:111118053:-|3pUTR|ENSG00000156171|unk|total|mutant (ssRNA)
RNA: GGGAGUUCUACAGUCCGACGAUCAGGCUGACAGUAACACUGAUGAAUGCUGAUAAUCAGGAAACAUGAAAGAAGCCAUUUGACCGAUUAUUCUAAAGGAUAUCAUCAAGAAGACUAUUAAAAACACCUAUGCCUAUACUUUUUCAACAGAGGAUUGAGCAUCA
B2: chr8:76983344:76983445:-|CDS|ENSG00000164751|msi1|total|mutant (ssRNA)
RNA: GGGAGUUCUACAGUCCGACGAUCAGCCACCAGUGGCAAAGAAUGCGCUCUAUGUGGAGAGUGGCCCACCAUGCCUCACACCACCGGAUGUGAGCAUAUUUUCUGUUAUUUCUGUGCUAAGAGCCGUUUCUUAUUUGACGUGUACAACAGAGGAUUGAGCAUCA
B3: chr12:101746137:101746238:-|3pUTR|ENSG00000111670|msi1|total|mutant (ssRNA)
RNA: GGGAGUUCUACAGUCCGACGAUCGGUCCGUAAAUUAUUGCAGGCCACCUGUGUCUUUGUCAUACAUUCUUCUUGCUGUUGUUCCGUUUGUUUUUUUUCAAACAACCCUCUAAAAAUGUAAAAACCAUGUUCCGCUUGCAGCUGCAACAGAGGAUUGAGCAUCA
B4: ENSG00000070961:be:win_2001|CDS|ENSG00000070961|bound_else_gene|NA|bound_elsewhere_windowed (ssRNA)
RNA: GGGAGUUCUACAGUCCGACGAUCAAAUGAUAUUGUCACCGGCCUUACAUGCAUUGCUGUUGUGGGGAUUGAAGAUCCUGUGAGACCUGAGGUGCCAGAUGCAAUUAAAAAGUGUCAGAGGGCUGGAAUUACUGUGCGGAUGGUCAACAGAGGAUUGAGCAUCA
B5: ENSG00000145990:stop:overlap|stop_codon|ENSG00000145990|stop_codon|NA|stop_codon (ssRNA)
RNA: GGGAGUUCUACAGUCCGACGAUCUGAGCCCCGCCUACCUGAUCAGCGAGGCCAUGCGCCGCAGCAGGAUGUCCCUCUACUGUUAGCACAGAUUGAGAACCUCGGGGACUUGAGCCUUCUGCAGGGGAUGUCCACAGAGAGGGACAACAGAGGAUUGAGCAUCA
B6: chr9:124811826:124811928:+|3pUTR|ENSG00000185585|msi1|FALSE|unique (ssRNA)
RNA: GGGAGUUCUACAGUCCGACGAUCAAGAAAUUUUCUAGCCCAACUCCCUGUUUCAUGAAAGAGAAAAGAGGCUCAGAAAAGUUUAGAGAGCAGCUCAGUGUCACACUGGGAGCUGGGCACAGCCGAUCUCCUUCCAGAAGGGUUCAACAGAGGAUUGAGCAUCA
B7: chr2:171983412:171983537:+|3pUTR|ENSG00000128708|unk|FALSE|unique (ssRNA)
RNA: GGGAGUUCUACAGUCCGACGAUCUGAUGACUUUAAUUUUAAAAUCUUGUGACAUUUUGCUUAUACUAAAAGUUAUCUAUCUUUAGUUGAAUAUUUUCUUUUGGAGAGAUUGUAUAUUUUAAAAUACUGUUUAGAGUUUAUGAGCAACAGAGGAUUGAGCAUCA
B8: chr6:53267885:53267986:-|3pUTR|ENSG00000012660|msi1_unk|FALSE|overlapping (ssRNA)
RNA: GGGAGUUCUACAGUCCGACGAUCUUUAAUGUAAAUCUAAUAGUACUUGUAAUUUCUUUCUGCUUAGAAUCUAAAGAUGUGUUUAGAACCUCUUGUUUAAAAAUAAUAGACUGCUUAUCAUAAAAUCACAUCUCACACAUUUGACAACAGAGGAUUGAGCAUCA
B9: chr4:110049619:110049852:-|3pUTR|ENSG00000170522|msi1|FALSE|unique (ssRNA)
RNA: GGGAGUUCUACAGUCCGACGAUCUUGUUCAAUGUGACAUAAUAGUAUUAUAAUUGGUUAAGUAGCUUAAUGAUUAGGCAAACUAGAUGAAAAGAUUAGGGGCUUCCACACUGCAUAGAUUACACGCACAUAGCCACGCAUACACAACAGAGGAUUGAGCAUCA
B10: chr4:110049619:110049852:-|3pUTR|ENSG00000170522|msi1|total|mutant (ssRNA)
RNA: GGGAGUUCUACAGUCCGACGAUCUUGUUCAAUGUGACAUAACCGUAUUAUAAUUGGUUAAGCCGCUUAAUGAUCCGGCAAACCCGAUGAAAAGAUCCGGGGCUUCCACACUGCACCGAUUACACGCACACCGCCACGCAUACACAACAGAGGAUUGAGCAUCA
B11: chr9:14618660:14618761:-|3pUTR|ENSG00000175893|msi1|FALSE|unique (ssRNA)
RNA: GGGAGUUCUACAGUCCGACGAUCUUAGCUUUCCACAGGGAUUUCUUGAAAUGCUUUUGUUAUUAAACUCAAAAGGCAGUGAUUAGGAUGAAAUAAUUGUACAUAAUUUAUUUUAGUACUGACAGUGUUACAGAUUCUAAUUUACAACAGAGGAUUGAGCAUCA
B12: chr6:53267885:53267986:-|3pUTR|ENSG00000012660|msi1_unk|total|mutant (ssRNA)
RNA: B8 RNA with U40C, A41C, U64C, A65C, U83C, A84C, U106C, A107C
B13: ENSG00000198589:be:win_4601|CDS|ENSG00000198589|bound_else_gene|NA|bound_elsewhere_windowed (ssRNA)
RNA: GGGAGUUCUACAGUCCGACGAUCUGGCAGUAGUAUACUUUAUCUCUGUUCUUAUGGUCUCCAAGUACAGAGACAUUUUGGAACCCCAAAAUGAAAGGCAUAGCCAGUCAUGUACAGAAACUGGCAGUGAAAAUGAGAAUGUAUCAACAGAGGAUUGAGCAUCA
B14: chr4:17843545:17843646:+|3pUTR|ENSG00000109805|msi1|total|mutant (ssRNA)
RNA: GGGAGUUCUACAGUCCGACGAUCCUGUGCGCUUCCACGUUACUUUGGCCUGUAUUAAAGCAGCCGAGCAGCAUCAGUUAUUACCGUCCAGAAAAAGUGUGCAUCAGUCAGUCACACAGAUUUAUCACAAUCUGAGGUGGGCCUCAACAGAGGAUUGAGCAUCA
B15: chr8:22006149:22006250:+|3pUTR|ENSG00000130227|msi1|total|mutant (ssRNA)
RNA: GGGAGUUCUACAGUCCGACGAUCGAAUGUAUGAACUGGAGGAAGUUACUACAGUGGAAGGGUUCUUAAUAACAAGGUCUACCCCGCAUGAAGUAUUUAACAUUCUCCCAUCCCUUAAAAAAUAUACAUUUUUAUAAAAUGAAACAACAGAGGAUUGAGCAUCA
B16: chr6:145799413:145799514:-|3pUTR|ENSG00000118496|msi1|total|mutant (ssRNA)
RNA: GGGAGUUCUACAGUCCGACGAUCUUAUCUCACAUACUUACAACUCAACACACAGAGUGACCAUGUGCAGCUUUCUUUUUUGUCCGAUGCCACAUCCGAAGACUCAUCGCAGUGUGUUAUAUGACAGGACAAAGCAAAAACAAACAACAGAGGAUUGAGCAUCA
B17: chr11:46383557:46383658:+|3pUTR|ENSG00000110492|msi1_unk|FALSE|overlapping (ssRNA)
RNA: GGGAGUUCUACAGUCCGACGAUCCCACGCCCUCCCUCUCCCAGGCCCGAGAUGUGACCCACCAGUGCCUUCUGUCUGCUCGUUAGCUUUAAUCAAUCAUGCCCUGCCUUGUCCCUCUCACUCCCCAGCCCCACCCCUAAGUGCCAACAGAGGAUUGAGCAUCA
B18: chr3:10101824:10101929:+|3pUTR|ENSG00000144554|unk|FALSE|unique (ssRNA)
RNA: GGGAGUUCUACAGUCCGACGAUCAAAAUCUCUGAGUCAUGAUUCUGGACUUUGGGAGCUAGUUUUGAAACUCUGAUUUAUUGUAGAACUUAGGCUUGUACCAAUUUUACAAAUAAAUUCUGUUCUAAGUUCUGCCUCAGUUGCCAACAGAGGAUUGAGCAUCA
B19: chr20:11926050:11926151:+|3pUTR|ENSG00000132640|msi1|FALSE|unique (ssRNA)
RNA: GGGAGUUCUACAGUCCGACGAUCAUGAAAUGGAAUGAAGGCUAAUAUGCUUGCUUUAUUUACUUUUGUAAUCUUGGAUUUUGUAGCUUUUAAAACUAGAAACCAUUGUUCUAACAAAGCAGGCAACUUUAUUCUAUAAACACACAACAGAGGAUUGAGCAUCA
B20: chr8:65707876:65707977:+|CDS|ENSG00000066855|unk|FALSE|unique (ssRNA)
RNA: GGGAGUUCUACAGUCCGACGAUCCCUGCUGCCCUCAUAGCAGAGGCUCUGAAAAAGAAAUUUGCUUAUCGGUAUCGAAGUGAUAGCCAAGAUGAAGUUGAAAAAGGAAUUCCAAAGUCUGAAUCAGAGGCCACCUCAGAGAGACAACAGAGGAUUGAGCAUCA
B21: chr13:32776882:32776983:+|3pUTR|ENSG00000083642|unk|total|mutant (ssRNA)
RNA: GGGAGUUCUACAGUCCGACGAUCAAAGUGUUUUGAAUUGUGUCUUAAUCUCUCCAUAUUCAACUAUUCUUCAUUUACAACAACCGUGACACCAGUAAUUAUGAGAGGCUGUCAUAUAUCAAAGCAGCUCAGGUGGGAUCAACACAACAGAGGAUUGAGCAUCA
B22: chr1:235448940:235449205:-|3pUTR|ENSG00000162885|unk|FALSE|unique (ssRNA)
RNA: GGGAGUUCUACAGUCCGACGAUCAAUAGAGAAUUCCAUUAAAACUAGUCUUAUGACAGAUAUUAACUGUGUUCAGAUUUUAUUAGGCUAGCUAGUUUCUUUCUAUUUAAUAUUUAAAUCUUAUCAUGAAAUGCAGUGAUGAGCCAACAGAGGAUUGAGCAUCA
B23: chr20:11926050:11926151:+|3pUTR|ENSG00000132640|msi1|total|mutant (ssRNA)
RNA: B19 RNA with U83C, A84C, U96C, A97C
B24: chr10:92030471:92030572:+|3pUTR|ENSG00000095564|unk|total|mutant (ssRNA)
RNA: GGGAGUUCUACAGUCCGACGAUCUAUUUUUUUAUUAACUAUUUAUUUGCCCGUUCCAUAAACCAGCUCUUUAACACCGCUUACCGUAAUUGAUAUUUUCUCCGAAUAAGUACAGAGCAAUAUAUCAUUAAAGGGCUAUGAAGGCAACAGAGGAUUGAGCAUCA
B25: ENSG00000107863:be:win_551|CDS|ENSG00000107863|bound_else_gene|NA|bound_elsewhere_windowed (ssRNA)
RNA: GGGAGUUCUACAGUCCGACGAUCAAGGCAACGAAGCUUAUAGCGGCAAUGCCCGCAAUAUACCUGAACCUCCACCAAUCUGCUAUCCCUGGCUGCCAUCUGCCCCAUCAGCCAUGGCACAGCCAGUUGAAAUAUCUCCUCCUGCAACAGAGGAUUGAGCAUCA
B26: ENSG00000066933:stop:overlap|stop_codon|ENSG00000066933|stop_codon|NA|stop_codon (ssRNA)
RNA: GGGAGUUCUACAGUCCGACGAUCAUAGCUCAGAGAAUUUGAAUAUGGAGUCUGAAUAUGCUAUCUCUGAGAAAUCAGAAGCUUAGCCCUUAGCUCCCUGAAGACAGCUGGCAAGUCUGAACCUUCCAGCAAGUUGCGAAAGCACAACAGAGGAUUGAGCAUCA
B27: chr4:124666837:124666938:-|3pUTR|ENSG00000151458|msi1|total|mutant (ssRNA)
RNA: GGGAGUUCUACAGUCCGACGAUCAAUGAUUUCUUGGCAGUUUAAAAAAAAUAUUUUACCGCCGUUCCGGGAGCUGCUUUAAGCCGUUUAAAUCUGGAUUUUCCCAGCCGAAUUCUUCUCAUCUCUGGCUAAACAUGUCAGAACCAACAGAGGAUUGAGCAUCA
B28: chr10:92030471:92030572:+|3pUTR|ENSG00000095564|unk|FALSE|unique (ssRNA)
RNA: B24 RNA with C50U, C51A, C76U, C77A, C83U, C84A, C101U, C102A
B29: chr4:124666837:124666938:-|3pUTR|ENSG00000151458|msi1|FALSE|unique (ssRNA)
RNA: B27 RNA with C58U, C59A, C61U, C62A, C66U, C67A, C83U, C84A, C107U, C108A

biological target: MSI1 full-length (mouse, UniProt Q61474 1-362); assay: nsRBNS (natural sequence RNA bind-n-seq); RBNS binding buffer (assumed for nsRBNS): 25 mM Tris pH 7.5, 150 mM KCl, 3 mM MgCl2, 0.01% Triton X-100, 500 ug/ml BSA, 20 U/ml SUPERase-In, 4 C; UNK is unkempt and MSI1 is Musashi-1; names of the RNAs are library labels; protein concentration not given here; high values mean tight binding
Sequence (Q61474 whole entry): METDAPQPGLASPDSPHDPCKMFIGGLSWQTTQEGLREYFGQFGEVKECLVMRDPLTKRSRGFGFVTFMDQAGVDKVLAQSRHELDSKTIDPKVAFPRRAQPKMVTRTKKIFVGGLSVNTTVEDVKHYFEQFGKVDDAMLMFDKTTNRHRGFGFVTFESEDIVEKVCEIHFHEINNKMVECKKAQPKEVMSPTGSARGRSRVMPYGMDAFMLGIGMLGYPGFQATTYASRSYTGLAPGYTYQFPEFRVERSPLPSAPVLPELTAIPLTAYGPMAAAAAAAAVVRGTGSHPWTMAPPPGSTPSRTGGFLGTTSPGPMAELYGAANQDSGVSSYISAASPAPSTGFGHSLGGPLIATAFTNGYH

Binder | binding signal [enrichment R]
B1 | 0.337
B2 | 0.344
B3 | 0.343
B4 | 0.416
B5 | 0.305
B6 | 0.831
B7 | 3.32
B8 | 26.6
B9 | 43.1
B10 | 0.468
B11 | 1.51
B12 | 1.15
B13 | 0.339
B14 | 0.782
B15 | 0.38
B16 | 0.363
B17 | 1.31
B18 | 0.376
B19 | 1.07
B20 | 0.29
B21 | 0.958
B22 | 13.3
B23 | 0.37
B24 | 27.9
B25 | 0.51
B26 | 16.9
B27 | 0.225
B28 | 39.5
B29 | 23.2
